# Laboratory results taken from ChEMBL document CHEMBL4513216, “Probing the Open Global Health Chemical Diversity Library for Multistage-Active Starting Points for Next-Generation Antimalarials” (ACS Infect Dis, 2020).
# Hit rate of the full screen: of about 65,000 compounds, about 2,100 (3.2%) showed an effect of 50% or more. The median lay at about -52%. Shown is part of a subset that was picked to be rich in strong results.
# System: Plasmodium falciparum
# Assay: Screen against P. falciparum Asexual Blood Stage (ABS), at 5uM
# Type: functional, Dd2
# Details: tested at 5 uM
row,Structure (SMILES),INHIBITION [%]
1,O=C(Nc1cnn(Cc2ccc(F)cc2Cl)c1)C1CC1,-0.313
2,COc1ccccc1OCCN1CCCCC1Cn1cncn1 (stereo unspecified),-9.63
3,CC(C)n1nc(Cn2cccc2)c2c1CN(Cc1ccoc1)C2,-92.6
4,Cc1ccc(CN2CCc3onc(C(=O)NCCN(C)C)c3C2)o1,-43.9
5,CN(CCc1ccccc1)C1CCCN(Cc2nccn2C)C1 (stereo unspecified),22.1
6,Cc1cc(C(=O)N2CCO[C@H]3[C@H](Oc4ccccn4)CC[C@@H]32)c(C)[nH]1,51.5
7,CC(=O)N1CCc2nc(-c3ccccc3)nc(NC(C)C)c2CC1,-25.6
8,c1ccc(-c2cnn3cc(CN4CCC5(CCO5)CC4)cnc23)cc1,-302
9,O=C(c1cccnc1O)N1CCN(Cc2ccccc2F)CC1,-14.3
10,OC1CCN(CCCNc2ncccn2)CC1,-61.1
11,CC(C)(C)NC(=O)c1ccn(COc2ccccc2Cl)n1,-35.7
12,O=C([C@H]1CCCN1)N1CC2(CCNCC2)c2cc(Cl)ccc21,60.3
13,Cc1ccc(C(=O)O)cc1CNC(=O)CN1CC[C@](C)(O)C(C)(C)C1,-0.0274
14,CC(=O)NCc1nnc2n1CCN(Cc1cccs1)C2,-56.1
15,Cc1cnc(N2CCC3(CC2)CC3CNC(=O)C2CCC2)nc1 (stereo unspecified),-57.8
16,Cc1ccc(Nc2nccc(C3CCCN(CC(=O)N(C)C)C3)n2)nc1 (stereo unspecified),-3.51
17,O=C([C@@H]1COC[C@H]2CN(C3CCCC3)C[C@H]21)N1CCC(F)CC1,-68.8
18,COc1ccc(C(NCc2ccc(C#N)cc2)C2CC2)cc1 (stereo unspecified),60.9
19,CN(C)CC1(O)CCN(S(=O)(=O)c2ccc(F)cc2)C1 (stereo unspecified),36.6
20,NC(=O)c1ccccc1Oc1cnc(C2CCCN2)cn1 (stereo unspecified),-95.3
21,COc1cccc(CC(=O)N2CCC3(CC2)OCCCC3O)c1OC (stereo unspecified),-112
22,Cc1nn(C)c2cn(C(C)C(=O)NCc3cccc(F)c3)nc12 (stereo unspecified),-32

row,Structure (SMILES),INHIBITION [%]
1,COc1ccccc1C1CNCCN1C(=O)c1ccc(F)cc1 (stereo unspecified),69.7
2,O=C(NCc1ccco1)c1cc(N2CC[C@@H](O)C2)ccn1,-217
3,CCNC(=O)COc1cc(CC)c2c(C)nn(-c3ccc(C)cc3)c2n1,-21.1
4,CSC(C)(C)CNC(=O)NC1CCN(CC2CC2)C1 (stereo unspecified),-35.8
5,NC(=O)NC(=O)CCN1CCCC1c1cccc2c1OCCO2 (stereo unspecified),24.8
6,c1cc(CN2C[C@H](OCC3CCOCC3)[C@H]3COC[C@H]32)co1,-93
7,CN(Cc1ccco1)[C@@H]1CN(Cc2ccco2)[C@@H]2CCCO[C@H]12,11.7
8,CC(C)c1nc(CN2CCCCC2Cn2cncn2)cs1 (stereo unspecified),-30.9
9,Cc1cc(C)nc(Nc2cc(C)nc(C3CCN(C(=O)CO)C3)n2)n1 (stereo unspecified),-74.1
10,CN1CCN(C(=O)c2nc3c(o2)CN(C(=O)c2cccnc2)C3)CC1,-0.0268
11,CN(Cc1ccccn1)C(CO)c1cccc(Br)c1 (stereo unspecified),-68.3
12,Cc1c(Cc2ccccc2)c(O)nc2nc(N3CCOCC3)nn12,-56.2
13,CCc1cnc(N)nc1NCCc1ccc(OC)cc1OC,-6.25
14,CC(=O)N1[C@H](CN(C)C)C[C@@H]2CN(C(=O)c3cccc(F)c3)CC[C@@H]21,-116
15,COC(=O)c1cccc(S(=O)(=O)NCC(c2ccco2)N2CCCC2)c1 (stereo unspecified),19.7
16,Cc1cc(C(=O)N2CCCC(n3cncn3)C2)no1 (stereo unspecified),66.7
17,Cc1cc(O)c(OCC(=O)Nc2nc3c(s2)CCCCC3)cn1,-94.4
18,Fc1cccc(CN2C[C@@H]3COC[C@]3(COCc3ccncc3)C2)c1,-28.5
19,CC1CCN(C(=O)C2CCN(c3ccc(Cl)cc3C#N)CC2)CC1,60.5
20,O=C(NCc1cccnc1)[C@H]1CC[C@@H]2[C@@H](CCN2c2ncccn2)O1,41.4
21,COCCN1CCCC1c1nccnc1Nc1nccs1 (stereo unspecified),1.36
22,OC1(CN2CCC(Oc3cccc(C(F)(F)F)c3)CC2)CNCCOC1 (stereo unspecified),64.7

row,Structure (SMILES),INHIBITION [%]
1,CN(Cc1cnn(C)c1)C1CCCN(Cc2noc(C3CC3)n2)C1 (stereo unspecified),-39.7
2,CN(Cc1cccnc1)[C@@H]1CN(Cc2nccn2C)[C@@H]2CCCO[C@H]12,-13.9
3,Cc1nc(N)sc1C(=O)N[C@H]1CN(CCO)C[C@@H]1C1CC1,-82.2
4,CCC(=O)N(CCC(=O)O)Cc1ccc(F)c(F)c1,-62.6
5,Cc1cc(Cl)ccc1C(=O)N1C[C@H](C2CC2)[C@@H](N)C1,61
6,CC(C)CCN1C(=O)c2ccc(C(=O)NCCc3c[nH]cn3)cc2C1=O,-19.2
7,NC1CCC(Nc2nccc(CCC(F)(F)F)n2)CC1 (stereo unspecified),50.3
8,CN(C)c1ncnc2c1CCN(CC1CCOCC1)CC2,-55.1
9,O=C(c1ccco1)N1CCC12CCN(c1ncc(F)cn1)CC2,-79.7
10,CCn1ccnc1C1CCCN(c2nccc3ccccc23)C1 (stereo unspecified),30.8
11,NCCC1CN(c2nc(-c3ccccc3)nc3c2CCNC3)CCO1 (stereo unspecified),66.1
12,CC(C)NC(=O)C1CN(C(=O)N(C)C)CC12CCOCC2 (stereo unspecified),-145
13,CC(=O)N1CC[C@H](c2nc3cc(F)ccc3o2)C1,-105
14,CCn1cc(NC(=O)CCc2ccc3c(c2)OCCCO3)cn1,-127
15,Cc1nnc(SCC(=O)NCc2ccc3c(c2)CCC(=O)N3)s1,-34.4
16,Cn1cnc2c1CCN(Cc1csc(-c3ccccc3F)n1)C2,-58
17,CCOc1ccc(C2CCCN2C(=O)NCCn2ccnc2)cc1 (stereo unspecified),36.1
18,CCn1cc(CNCCNc2ncc(Cl)cc2Cl)cn1,66.6
19,Cc1occc1C(=O)N1CC[C@H]2C[C@@H](c3nnc(C4CC4)o3)O[C@@H]2C1,-11.7
20,CN(CCCC1CCCO1)S(=O)(=O)NCc1ccccc1 (stereo unspecified),-55.1
21,CCc1nnc(NC(=O)c2ccc(C3CCCN3CC(C)C)s2)s1 (stereo unspecified),-54.1
22,COc1c(CNCc2ccnc(N3CCCCC3)c2)c(C)nn1C,-15.8

row,Structure (SMILES),INHIBITION [%]
1,CN(Cc1cccnc1)C1CC2(CCN(Cc3cccnc3)CC2)C1,-8.45
2,COc1c(CNC2(c3ccc(Cl)cc3)CCC2)c(C)nn1C,60.5
3,Cn1cc(CN2CCC3(CC2)CCN(Cc2ccccn2)CC3)cn1,-19.8
4,OCCN1CCOC2(CCCN(c3cccc(F)c3)C2)C1 (stereo unspecified),-22.5
5,CCc1cc(=O)[nH]c(-n2nc(C3CC3)cc2NC(=O)C2CC2)n1,-66.5
6,Cc1ccsc1CN(CCN(C)C)C(=O)c1ccccc1C#N,60.9
7,CSCC(CCO)NC(=O)c1cccc(F)c1Cl (stereo unspecified),9.25
8,Cc1ccccc1CN1CCN(C(=O)c2ccn(C(C)(C)C)c2)CC1,2.14
9,CCc1c(C)sc2c1c(N)nc(=O)n2CCCN(C)C,-147
10,CCc1csc(C2CCCN(C(=O)c3ncccn3)C2)n1 (stereo unspecified),-94
11,COc1c(CNC2CCCOc3ccc(F)cc32)c(C)nn1C (stereo unspecified),29
12,Cc1cnn(CCC(=O)N2CCN(C(=O)C(C)C)[C@@H]3CS(=O)(=O)C[C@@H]32)c1,-87.4
13,CCCN1CCC(NC(=O)c2csc(C)c2-c2ccccc2)CC1,28.9
14,CCN(CC)c1ccc2ccc(C(=O)N3CCCCO3)cn12,44.7
15,CC(C)CC(=O)Nc1cccc(CNCc2cccs2)c1,-70.1
16,COCC(c1cccc(C(F)(F)F)c1)N(C)C(=O)c1cccnc1 (stereo unspecified),66.9
17,OC(CNC1CCOCC1)c1ccc(Cl)c(F)c1 (stereo unspecified),50.9
18,COc1cc(F)ccc1-c1cc(CO)ccn1,-92
19,CCCc1cc(N2CCC(NCC3(O)CCN(C)CC3)CC2)nc(C)n1,51.2
20,O=C(c1cccnc1)N1CCC2(CCN(C(=O)N3CCCC3)CC2)C1,-71.7
21,CO[C@H]1C[C@@H](O)C12CCN(C(=O)CCCOc1ccccc1)CC2,-224
22,Cc1cc(Cc2ccccc2F)cc(C2CCCNC2)n1 (stereo unspecified),64.8

row,Structure (SMILES),INHIBITION [%]
1,CN(C)c1nc(N2CCCC2)nc2c1CCN(Cc1nccn1C)CC2,7.51
2,NC(C(=O)N1CCSc2ccccc2C1)c1ccccc1 (stereo unspecified),60.9
3,CN(CC1(O)CCCN(Cc2cccc(F)c2F)C1=O)C1CCCCC1 (stereo unspecified),65
4,CCc1c(C)nc2ccccc2c1N1CCC(O)CC1,0.854
5,CC(=O)N1CCN(C(=O)CN2CCCC2c2c(C)nn(C)c2C)CC1 (stereo unspecified),-90.6
6,COc1ccc2[nH]nc(CN3CCC(C(=O)N4CCCCC4)CC3)c2c1,13.7
7,CCC(C)n1c(SCC(=O)N2CCOCC2)nc2cc(C)[nH]c2c1=O (stereo unspecified),-77
8,CC(C)Nc1nc(N2CCCC2)nc2c1CN(S(C)(=O)=O)CC2,50.6
9,CCN1CCc2cc(-c3cncn3CC(=O)NC(C)(C)C)ccc21,66.2
10,Fc1ccc(CN2CCO[C@H]3[C@H](OCC4CCCC4)CC[C@@H]32)cc1,-74.2
11,O=c1[nH]c(NC2CCCC2)nc2nccc(-c3cccs3)c12,56.6
12,CCN(C(=O)CN1CCCN(c2nc(C)ns2)CC1)C1CC1,-126
13,O=C(c1ccc[nH]1)N1CCn2cc(Cn3cccn3)nc2C1,-68.4
14,Cc1noc(C)c1CN1CCc2ncnc(-c3ccncc3)c2CC1,-104
15,CO[C@H]1CN(C(=O)c2ccc3oc(C)cc3c2)C[C@@]12CCCO2,-39.5
16,O=C(NCC(=O)N1CCCc2ccccc21)c1c(O)cc(F)cc1F,-115
17,CC(C)c1noc(CN2CCC(c3nc4cc(Cl)ccc4o3)CC2)n1,-72.4
18,COc1ccc(CNCc2c(C(C)C)nn(C)c2N(C)C)cn1,-26.4
